Assay results reported in PubChem BioAssay AID425 (Sanford-Burnham Center for Chemical Genomics, 2006).
“And” between values parts separate entries of the source, which are not always exact repeats. Equal values may be shown once. About 190 (0.17%) of roughly 110,000 compounds were called active. Only a selection was taken, and actives are over-represented in it overall. Results with a measured potency or affinity are listed apart. Unmarked numbers belong to inactive results. No stated cut-off is given here; in the data, active means inhibition above about 50%; inactive means the rest.

molecular target: Dual specificity protein phosphatase 6 (Rattus norvegicus) (UniProt Q64346); test: inhibition of rat DUSP6 enzyme activity – biochemical, in vitro, primary screen (AID 425); conditions: recombinant MKP-3 phosphatase activity, fluorescence; at 20 µM; hits give high values;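 further: plate controls were vehicle for no effect and reference inhibitor for full effect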
Sequence (Q64346 whole entry, looked up): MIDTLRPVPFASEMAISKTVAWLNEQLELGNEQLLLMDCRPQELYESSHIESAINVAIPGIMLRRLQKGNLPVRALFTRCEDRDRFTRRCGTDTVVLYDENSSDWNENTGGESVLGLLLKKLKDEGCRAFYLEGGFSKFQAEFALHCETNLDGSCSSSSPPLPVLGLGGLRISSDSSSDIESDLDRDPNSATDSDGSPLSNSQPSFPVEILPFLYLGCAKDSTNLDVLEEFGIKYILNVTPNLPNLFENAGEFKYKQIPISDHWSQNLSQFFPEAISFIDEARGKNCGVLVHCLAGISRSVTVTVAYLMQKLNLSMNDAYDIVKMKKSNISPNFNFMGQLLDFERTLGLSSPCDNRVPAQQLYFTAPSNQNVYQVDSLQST

| SMILES | inhibition |
| --- | --- |
| Cc1ccc(S(=O)(=O)N2CCN(Cc3ccccc3[N+](=O)[O-])CC2)cc1 | 3.5% |
| COc1cccc2c(Cl)cc(C)nc12 | -2.4% |
| O=C(Cn1c(O)c(N=NC(=O)C(=O)Nc2ccc([N+](=O)[O-])cc2)c2ccccc21)Nc1ccccc1 | -0.4% |
| CC(=O)NC1=C(Cl)C(=O)c2ccccc2C1=O | 106% (active) |
| CC(C)=C1C2CCC1C(C(=O)NCCC1=CCCCC1)C2C(=O)O (configuration not stated) | 1.3% |
| COc1ccc(C2NC(=O)NC(C)=C2C(=O)Nc2ccccc2C)cc1OC (configuration not stated) | -0.4% |
| Cc1ccc(C(=O)c2nocc2C(=O)c2cccs2)cc1 | -9.8% |
| O=C1NC(=S)S/C1=C\c1ccc(-c2ccc(Cl)c(C(=O)O)c2)o1 | 10.9% |
| CCn1cc(C(=O)NC2CCCCCC2)c(=O)c2cc(S(=O)(=O)N3CCCCC3)ccc21 | 3.2% |
| CCOc1ccc(N(CC(=O)NCc2ccc(Cl)cc2)S(=O)(=O)c2ccc(Br)cc2)cc1 | 54.4% (active) |
| CCn1nc(NC(=O)c2ccncc2)c2cc3cc(C)ccc3nc21 | -13.2% |
| NC(=O)c1cc(-c2ccccc2)sc1N | 3.8% |
| Cc1nonc1NC(=O)Nc1cccnc1 | -4.7% |
| Cc1cc(-c2ccccc2)nc2cc(C(=O)Nc3ccc(Cl)cc3)nn12 | 3.4% |
| COC(=O)c1ccccc1OCc1cccc(C)n1 | -5.5% |
| O=C1OCCC1Sc1nc2ccccc2[nH]1 (configuration not stated) | -11% |
| O=C(O)CCCCCN1C(=O)C(=O)/C(=C(/O)c2ccccc2)C1c1ccc(F)cc1 (configuration not stated) | 0.8% |
| Cc1cc(I)c2c(c1)C1C=CCC1C(C(=O)O)N2 (configuration not stated) | 103% (active) |
| COC(=O)c1ccc(-n2c(C)cc(/C=N/n3cnnc3)c2C)cc1 | -6.7% |
| COC(=O)c1c(NC(=O)c2cncc(Br)c2)sc2c1CCC2 | -14% |
| Cc1c(CCC(=O)O)c(=O)oc2cc3occ(-c4ccc(F)cc4)c3cc12 | 8.5% |
| C=CCN1C(=O)/C(=C/c2ccc(Cl)cc2)C(=O)NC1=S | 1.8% |
| CCOC(=O)C1=C(O)CCn2c1nc1ccccc12 | -0.7% and -13.2% |

| SMILES | inhibition |
| --- | --- |
| Cc1ccc(-c2nc(CS(=O)CC(=O)NCCC(C)C)c(C)o2)cc1 (configuration not stated) | -10.1% |
| CC(=O)c1ccc2c(c1)C1C=CCC1C(c1ccc(Cl)cc1)N2 (configuration not stated) | 14.4% |
| O=C1CCCC2=C1C(c1ccc(Cl)cc1)Nc1ccccc1N2 (configuration not stated) | 0.4% |
| Cc1ccc(C)n1-c1ccc(Cl)c(C(=O)O)c1 | 71.5% (active) |
| CCC1=NN2C(=N)/C(=C/c3ccc(OC)c(OC)c3)C(=O)N=C2S1 | -3.5% |
| CC(C)c1ccc(N2C(=O)NC(=O)/C(=C/c3ccc(Br)o3)C2=O)cc1 | 58.6% (active) |
| O=C(NCC1CCCO1)c1ccc(Cl)cc1 (configuration not stated) | -0.2% |
| O=C(/C=C/c1ccc2c(c1)OCO2)NC1CC2CCC1C2 (configuration not stated) | 3.3% |
| O=C(O)c1cccc2c1NC(c1ccc([N+](=O)[O-])cc1)C1CC=CC21 (configuration not stated) | 71.1% (active) |
| O=C1NN(c2ccccc2)C(=O)/C1=C/c1ccc(-c2ccccc2)o1 | 7.9% |
| Cc1ccc2nc(-c3cccc(NC(=O)c4ccco4)c3)[nH]c2c1 | 0.4% |
| CN(C)c1ccc(/C=C2/SC(N=Nc3c(O)[nH]c4ccccc34)=NC2=O)cc1 | 28.7% |
| O=C1NC(=S)S/C1=C/c1ccccc1OS(=O)(=O)c1ccccc1[N+](=O)[O-] | 1.4% |
| CCN(CC)S(=O)(=O)c1cccc(C(=O)Oc2cccnc2)c1 | -10.3% |
| O=S(=O)(NCc1ccc(F)cc1)c1ccc2ccccc2c1 | 0% |
| CN(C)CCCNC(=O)c1ccc2sc3cc(=O)c(N)cc-3nc2c1 | 84.1% (active) |
| Cc1ccccc1N1C(=O)/C(=C\c2cccs2)SC1=S | 0.2% |
| CC(C)c1ccc(NC2=NS(=O)(=O)c3cc([N+](=O)[O-])ccc32)cc1 | 2.8% |
| CC(=O)N(C1=C(Cl)C(=O)c2ccccc2C1=O)c1ccc(Cl)cc1 | 13.9% |
| CCOc1ccc2nc(Nc3nc(C)c(C)c(=O)[nH]3)nc(C)c2c1 | 1.2% |
| CC(C)(C)C(=O)CC(O)(c1ccccc1)C(F)(F)C(F)F (configuration not stated) | -1.8% |
| O=C(Nc1ccc(-c2cn3ccsc3n2)cc1)C1COc2ccccc2O1 (configuration not stated) | 2.3% |
| Cc1ccc(-c2ccccc2)n1-c1ccc(O)c(C(=O)O)c1 | 42.1% |

| SMILES | inhibition |
| --- | --- |
| c1ccc(-c2nc(C3COc4ccccc4O3)cs2)cc1 (configuration not stated) | -4.2% |
| Cc1ccc(S(=O)(=O)NC(C)(C)CN2CCN(CC(C)(C)NS(=O)(=O)c3ccc(C)cc3)CC2)cc1 | -0.5% |
| Cc1ccccc1OCC(=O)Nc1cccc(NC(=O)c2ccccc2Cl)c1 | -2.5% |
| Brc1ccc(/C=N/n2c(-c3ccccc3)nnc2-c2ccccc2)cc1 | -2.7% |
| O=C1NC(=O)N(c2ccccc2)C(=O)/C1=C\c1ccc(Br)o1 | 8.3% |
| Cc1ccc(/C(O)=C2\C(=O)C(=O)N(CCCC(=O)O)C2c2ccccc2)cc1 (configuration not stated) | 2.5% |
| O=c1[nH]c2c(n(C3CCCCC3)c1=O)CCC2 | -11.2% |
| CCOC(=O)c1c(C)n(C)c2ccc(OC(C)C(=O)OC)cc12 (configuration not stated) | -3.4% |
| COc1ccc(O)c(CN2CCN(Cc3ccccc3[N+](=O)[O-])CC2)c1 | -3.5% |
| CC(C)(C)c1cc(Br)ccc1OCC(=O)Nc1ccc2c(c1)OCCO2 | 6.4% |
| Oc1c(Br)cc(Cl)cc1C=Nc1cccc2nsnc12 | 42.7% |
| Cc1cc2c(cc1Br)NC(=O)C2=O | 1.5% |
| O=C(O)COc1ccc(N2C(=O)c3c(Cl)c(Cl)c(Cl)c(Cl)c3C2=O)cc1 | 2.1% |
| CC(=O)O[C@@]12CO[C@@H]1C[C@H](O)[C@@]1(C)C(=O)[C@H](O)C3=C(C)[C@@H](OC(=O)[C@H](O)[C@@H](NC(=O)OC(C)(C)C)c4ccccc4)C[C@](O)([C@@H](OC(=O)c4ccccc4)[C@H]21)C3(C)C | -0.3% |
| COc1cc(C(=O)N2CCN(C3C4CC5CC(C4)CC3C5)CC2)cc(OC)c1OC (configuration not stated) | 3.7% |
| Oc1[nH]c2ccccc2c1N=Nc1nc(-c2ccccc2)c2cc(Br)ccc2n1 | 12% |
| O=C1NN(c2ccccc2)C(=O)/C1=C/c1ccc(Br)o1 | 75.8% (active) |
| O=C1C=CC(=NS(=O)(=O)c2ccccc2)c2ccccc21 | 68.4% (active) |
| COc1cc2c(=O)n(Cc3ccccc3)c(=O)n(CC(=O)C(C)(C)C)c2cc1OC | 4% |
| O=C(O)c1cccc(N2C(=O)CCC2=O)c1 | -5.5% |
| Cc1ccc(C)n1-c1ccc(Cl)cc1C(=O)O | 104% (active) |
| Cc1nonc1NC1(O)C(=O)c2ccccc2C1=O | 106% (active) |
| Oc1ccccc1/C=N/Nc1cc(N2CCOCC2)nc(N2CCOCC2)n1 | 5.6% |

| SMILES | inhibition |
| --- | --- |
| CCc1ccc(-n2c(C)cc(/C=N/NC(=O)c3cccnc3)c2C)cc1 | 6.1% |
| O=C1NC(=S)N/C1=C\c1ccc(-c2cc([N+](=O)[O-])ccc2Br)o1 | 50% (active) |
| O=[N+]([O-])c1ccc(C(O)CN2CCN(C/C=C/c3ccccc3)CC2)cc1 (configuration not stated) | 3.6% |
| COC(=O)c1ccc(-c2ccc(/C=N\Nc3ccc([N+](=O)[O-])cn3)o2)cc1 | 5.2% |
| CCN(CC)c1ccc(/C=C2/SC(=O)N(CNc3ccc(OC)c(Cl)c3)C2=O)cc1 | 2.6% |
| Cc1cc(C)cc(N2C(=O)NC(=O)/C(=C\c3ccc([N+](=O)[O-])o3)C2=O)c1 | 25.1% |
| Cc1cccc(Nc2nc3c(s2)CCCC3)c1 | 95.3% (active) |
| COc1ccccc1/C=C1\SC(=S)N(NC(=O)Cc2ccccc2)C1=O | 2.2% |
| CC1CCN(C(=O)CSc2nc3c(cnn3-c3ccccc3)c(=O)[nH]2)CC1 | -9.5% |
| N#Cc1ccc(N=Cc2cccc(O)c2O)cc1 | -1.9% |
| COC(=O)C(C(=O)OC)C1=C/C(=N/S(=O)(=O)c2ccc(C)cc2)c2ccccc2C1=O | 1.7% |
| O=C(CN1CCN(Cc2ccccc2Cl)C1=O)NC1CCCCCCC1 | -3.3% |
| COc1ccc(C2SC(C)C(=O)N2c2ccc(C)cc2)cc1 (configuration not stated) | -0.4% |
| COc1ccc(OC)c(N2C(=O)NC(=O)C(=Cc3ccc(C)o3)C2=O)c1 | 3.8% |
| Cc1nc(C)n(CC(O)COc2ccc3c(c2)CCC3)n1 (configuration not stated) | -16.3% |
| CSc1nc(N2CCN(CCO)CC2)c2sc3nc(-c4ccco4)c4c(c3c2n1)CCC4 | 0.5% |
| Cc1ccc(-c2nc(NC(=O)CSc3nnc4scc(-c5ccccc5)n34)ns2)cc1 | 12.3% |
| C=CCOc1ccc(/C=C2\C(=O)NC(C)=C2C(=O)OC)cc1OC | 3% |
| COc1ccccc1CNC(=O)c1ccc(NC(C)=O)cc1 | 2.6% |
| O=C(c1ccc(N2CCN(C(=O)c3ccccc3)CC2)cc1)c1cccc(F)c1 | 4.8% |
| COc1ccc(S(=O)(=O)/N=C2\C=C(Br)C(=O)c3ccccc32)cc1 | 97.9% (active) |
| Cc1ccc2nc(NC(=O)c3ccccc3)sc2c1 | 1.9% |
| Cc1c(C#N)c2nc3ccccc3n2c(=O)/c1=C\c1c(O)n(-c2ccc(Br)cc2)[nH]c1=O | 2.8% |
